Laboratory results as given in ChEMBL document CHEMBL1201862, “PubChem BioAssay data set” (2004).
In all, about 58,000 sequences went through this assay and about 3,400 (5.9%) were called active. No stated cut-off is given here; in the data, active = GI50 up to about 1.1 µM and inactive = higher. Only a sample is shown. Results with a measured potency or affinity are listed apart.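 A five-concentration, 48-hour dose response in 96-well plates underlies each endpoint, interpolated linearly between surrounding concentrations. GI50 is the concentration that inhibits growth by half.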

System: A549
Test: NCI tumour cell line growth inhibition, 48 h

Substance | GI50
[Bis(aminomethyl)ethylmethylsilane]tetrachloroplatinum(IV), CHEMBL2146192 | 2.57 µM
[Bis(aminomethyl)tetramethylenesilane]dichloropaltinum(II), CHEMBL2146205 | 27 µM
mu-(1,7-nanodiamine-N,N')bis-(cis-aminedichloroplatimum (II)), CHEMBL2146215 | 38.7 µM
[Bis(aminomethyl)dimethylsilane]tetrachloroplatinum(IV), CHEMBL2146190 | 4.91 µM
[Bis(aminomethyl)diethylsilane]tetrachloroplatinum(IV), CHEMBL2146203 | 6.84 µM
CISPLATIN, CHEMBL11359 | 3.08 µM
[Bis(aminomethyl)dimethylsilane]dichloroplatinum (II), CHEMBL2146201 | 17.4 µM
cis-Bis[[(trimethylsilyl)methyl]amino]tetrachloroplatinum(IV), CHEMBL2146191 | 15.6 µM
[Bis(aminomethyl)tetramethylenesilane]tetrachloropaltinum(IV), CHEMBL2146189 | 8.34 µM
[Bis(aminomethyl)pentamethylenesilane]dichloropaltinum(II), CHEMBL2146202 | 2.08 µM
[Bis(aminomethyl)pentamethylenesilane]tetrachloropaltinum(IV), CHEMBL2146204 | 2.02 µM
